Experimental data: PubChem BioAssay (Tox21)
Several values for one entry are separate records, joined by “and”; a condition that tells them apart may be missing. Equal values may be shown once. Inconclusive results are not listed. Where a call stands in place of a potency, no number is given. Activity calls are given as the source filed them. Unless noted, calls follow the shape of the dose curve; as a rule, active = well fitted curve in the direction sought with a large enough effect in the repeat runs; inconclusive = weak or mixed curves; inactive = no such curve, though single readings can be large; an effect the other way counts as inactive or inconclusive.

Tests used:
[1] = qHTS assay to identify small molecule agonists of the hypoxia (HIF-1) signaling pathway (AID 1224846; active = well fitted activation curve with a large enough effect in the signal ratio in the repeat runs, not every such curve was filed as active; the % refers to the signal ratio)
Procedure, shortened: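 HRE-bla ME-180 cells (beta-lactamase reporter under hypoxia response element) were plated at 2,000 cells/well in medium with 0.5% dialyzed FBS, rested 5 hrs, then given compounds in DMSO for 17 hrs at 37C, 5% CO2. Reporter induction was read with CCF4-AM FRET substrate.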

[2] = qHTS RealTime-Glo MT Cell Viability Assay in HepG2 cells - 24 hour (AID 1224867); also: nearly all actives have a fitted effect of over 50% in size; also: potency is read from the fitted curve at half-maximal effect
Procedure, shortened: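 Cells + NanoLuc/prosubstrate dispensed (600 cells/well) → 5 h at 37 C/5% CO2 → compounds in DMSO transferred → 40 h incubation at 37 C, luminescence read at 0, 8, 16, 24, 32, 40 h.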

[3] = qHTS RealTime-Glo MT Cell Viability Assay in HEK293 cells - 32 hour (AID 1224868); also: nearly all actives have a fitted effect of over 50% in size; also: potency is read from the fitted curve at half-maximal effect
Procedure, shortened: (§1)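 Tox21 10K qHTS, HEK293, 600 cells/well, RealTime-Glo reagent co-dispensed with cells; 5 h preincubation, compound by pintool, 37 C, luminescence at 0–40 h.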

[4] = A CellTox Green Cytotoxicity Assay to monitor cytotoxicity in HEK293 cells - 0 hour (AID 1224869); also: nearly all actives have a fitted effect of over 50% in size; also: potency is read from the fitted curve at half-maximal effect
Procedure, shortened: (§2)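 HEK293 cells premixed with CellTox Green dye were seeded at 600 cells/well and left 5 h at 37 C/5% CO2 before pin transfer of 23 nL compound in DMSO. Fluorescence from dye bound to dead-cell DNA was read during 40 h treatment.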

[5] = qHTS RealTime-Glo MT Cell Viability Assay in HepG2 cells - 40 hour (AID 1224870); also: nearly all actives have a fitted effect of over 50% in size; also: potency is read from the fitted curve at half-maximal effect
Procedure, shortened: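 HepG2 cells (600/well) mixed with RealTime-Glo MT reagent, settled 5 h at 37 C/5% CO2 before compound addition. Nonlytic NanoLuc luminescence from viable-cell prosubstrate reduction read repeatedly during 40 h treatment at 37 C.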

[6] = A CellTox Green Cytotoxicity Assay to monitor cytotoxicity in HEK293 cells - 40 hour (AID 1224871); also: nearly all actives have a fitted effect of over 45% in size; also: potency is read from the fitted curve at half-maximal effect
Procedure, shortened: as §2

[7] = qHTS RealTime-Glo MT Cell Viability Assay in HEK293 cells - 16 hour (AID 1224872); also: nearly all actives have a fitted effect of over 50% in size; also: potency is read from the fitted curve at half-maximal effect
Procedure, shortened: as §1

[8] = qHTS assay to identify small molecule agonists of H2AX - cell viability counter screen (AID 1224847; calls by dose curve; also: nearly all actives have a fitted effect of over 30% in size; also: potency is read from the fitted curve at half-maximal effect)
Procedure, shortened: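 Viability of CHO-K1 (wild type) cells after 3 hr compound exposure was measured by CellTiter-Glo luminescence.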

[9] = qHTS assay to identify small molecule antagonists of the estrogen related receptor (ERR) signaling pathway from Tox21 library (AID 1224848); also: nearly all actives have a fitted effect of over 50% in size; also: potency is read from the fitted curve at half-maximal effect
Procedure, shortened: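 ERR reporter cell line (from NTP) seeded 2,000 cells/well, rested 6 h at 37 C/5% CO2, then pin-dosed with compounds in DMSO. After 18 h at 37 C, ONE-Glo added; luminescence read after 30 min at room temperature.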

[10] = qHTS assay to identify small molecule agonists of the estrogen related receptor (ERR) signaling pathway from Tox21 library (AID 1224849; calls by dose curve; also: nearly all actives have a fitted effect of over 15% in size); conditions: ERR reporter cell line, ONE-Glo luciferase, 18 h
Procedure, shortened: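 ERR reporter cell line (NTP) seeded, rested 6 h at 37 C/5% CO2, then pinned with Tox21 compounds in DMSO. After 18 h at 37 C, ONE-Glo luciferase luminescence was read following 30 min at room temperature.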

[11] = at 92.4 µM (top of the series) unless noted

SMILES	outcome [1]	Potency [2]	Potency [3]	Potency [4]	Potency [5]	Potency [6]	Potency [7]	Potency [8]	Potency [9]	activity change, positive = activation [10, 11]	activity change, positive = activation ([10]; at 42.5 µM (top of the series))	activity change, positive = activation ([10]; at 92.4 µM (top of the series))
C=CC(=C)CCC=C(C)C	inactive	inactive	inactive	inactive	inactive	inactive	inactive					
CCN(CC)CCCN(c1ccccc1)C1Cc2ccccc2C1	inactive	inactive		inactive	inactive		inactive	inactive				
CCN(CC)CCOc1ccc(C(O)(Cc2ccc(Cl)cc2)c2ccc(C)cc2)cc1 (stereo unspecified)	inactive	23.9 µM (active)	16.9 µM (active)	inactive	15.1 µM (active)	23.9 µM (active)	21.3 µM (active)		29.8 µM (active)	-61% [at 42.5 µM] (inactive)		
CC(C(O)c1ccccc1)N(C)CCOC(c1ccccc1)c1ccccc1 (stereo unspecified)	inactive		23.9 µM (active)	inactive		26.8 µM (active)	21.3 µM (active)		23.7 µM (active)	-45.6% [at 42.5 µM] (inactive)		
C=CC(=O)OCCC#N	inactive	inactive		inactive	inactive		inactive		inactive	47% (active)		
C=CC(C)(CCC=C(C)C)OC(=O)/C=C/c1ccccc1 (stereo unspecified)	inactive		inactive	38.9 µM (active)	inactive	38.9 µM (active)	inactive	inactive				
CSc1ccc2c(c1)N(CCC1CCCCN1C)c1ccccc1S2 (stereo unspecified)		48.8 µM (active) and 23.9 µM (active)	15.4 µM (active)	inactive	30.8 µM (active)	30.8 µM (active)	17.3 µM (active)	50.3 µM (active) and 55.2 µM (active)	27.2 µM (active)		-67.5% (inactive)	-73.9% (inactive)
CNCC[C@H](Oc1cccc2ccccc12)c1cccs1	inactive		23.9 µM (active)	inactive	23.9 µM (active)		23.9 µM (active)			-62.1% [at 42.5 µM] (inactive)		
C=C[C@](C)(O)CC[C@@H]1[C@@]2(C)CCCC(C)(C)[C@@H]2CC[C@@]1(C)O		49 µM (active)	21.9 µM (active)	inactive	54.9 µM (active)	43.6 µM (active)	19.5 µM (active)	113 µM (active)	27.3 µM (active)	-46.9% (inactive)		
Clc1cccnc1	inactive		inactive	inactive	inactive	inactive	inactive	inactive				
O=C(O)c1cccc(Cl)n1	inactive		inactive		inactive		inactive	inactive				
CN(C)CCCN1c2ccccc2Sc2ccc(C(F)(F)F)cc21	inactive		21.3 µM (active)	inactive		26.8 µM (active)	19 µM (active)	inactive				
Cc1c(C)n(Cc2ccccc2)c2ccc(C(=O)OCCN(C)C)cc12	inactive			inactive	23.9 µM (active)		inactive		inactive	-7.81% [at 42.5 µM] (inactive)		
O=Cc1ccc(F)cc1	inactive		inactive	inactive	inactive	inactive	inactive	inactive				
CC(C)C(=O)OCc1ccccc1	inactive			inactive	inactive			inactive				
Oc1ccc(-c2ccc(O)cc2)cc1	inactive	inactive		inactive	inactive	inactive				-24.2% (inactive)		
CCOC(=O)N1CCC(=C2c3ccc(Cl)cc3CCc3cccnc32)CC1			15.5 µM (active) and 16.9 µM (active)	inactive		43.6 µM (active)	21.9 µM (active) and 8.49 µM (active)	61.9 µM (active)	30.6 µM (active) and 26.6 µM (active)		-46% (inactive)	-60.8% (inactive)
Cc1occc1SSc1ccoc1C	inactive		inactive	inactive	inactive	54.9 µM (active)	inactive	inactive				
O=C1OC(=O)c2cccc3cccc1c23	inactive	inactive	inactive	inactive	inactive	inactive	inactive		inactive	-2.65% (inactive)		
CCCSS/C(CCO)=C(\C)N(C=O)Cc1cnc(C)nc1N	inactive			inactive		inactive						
Cc1nc(Nc2ncc(C(=O)Nc3c(C)cccc3Cl)s2)cc(N2CCN(CCO)CC2)n1	inactive		30.1 µM (active)	inactive		inactive			8.41 µM (active)	-44.6% [at 42.5 µM] (inactive)		
C/C=C/C(=O)Oc1c(CCCCCC(C)C)cc([N+](=O)[O-])cc1[N+](=O)[O-]		21.9 µM (active)	15.5 µM (active)	inactive	43.6 µM (active)	38.9 µM (active)	19.5 µM (active)	50.5 µM (active)	6.11 µM (active)	-62.8% (inactive)		
